According to paper PMC5540273 (PLoS ONE, 2017):

What was measured:
Settings in all cases: concentration: 1 μM, replicates: in singlicate; n = 1
[1] = tested on: PRKCE
[2] = tested on: PRKCH
[3] = tested on: PRKCI
[4] = tested on: PRKCQ
[5] = tested on: PRKD1
[6] = tested on: PRKD2
[7] = tested on: PRKD3
[8] = tested on: PRKG1
[9] = tested on: PRKG2
[10] = tested on: T1, PRKR
T1 construct: gene EIF2AK2

[11] = tested on: PRKX
[12] = tested on: PRP4
[13] = tested on: T2, PYK2
T2 construct: gene PTK2B

[14] = tested on: QSK
[15] = tested on: RAF1
[16] = tested on: RET
[17] = tested on: RIOK1
[18] = tested on: RIOK2
[19] = tested on: RIOK3
[20] = tested on: RIPK1
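Further: KINOMEscan kinase panel screen.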

Row | Structure (SMILES) | %Inh [1] [%] | %Inh [2] [%] | %Inh [3] [%] | %Inh [4] [%] | %Inh [5] [%] | %Inh [6] [%] | %Inh [7] [%] | %Inh [8] [%] | %Inh [9] [%] | %Inh [10] [%] | %Inh [11] [%] | %Inh [12] [%] | %Inh [13] [%] | %Inh [14] [%] | %Inh [15] [%] | %Inh [16] [%] | %Inh [17] [%] | %Inh [18] [%] | %Inh [19] [%] | %Inh [20] [%]
1 | COc1cc2ncn(-c3cc(OCc4ccncc4)c(C(N)=O)s3)c2cc1OC [GSK336313] | 1 | 0 | 0 | 0 | 47 | 3 | 15 | 0 | 0 | 0 | 7 | 20 | 0 | 0 | 7 | 4 | 31 | 6 | 12 | 46
2 | C[C@@H]1CC[C@H](C(=O)NC2CCCCC2)CN1c1cc(-c2ccc3c(N)n[nH]c3c2)nc(N)n1 [GSK2291363] | 14 | 34 | 37 | 34 | 0 | 12 | 26 | 17 | 0 | 14 | 84 | 26 | 24 | 7 | 16 | 53 | 96.1 | 22 | 93.7 | 22
3 | CCS(=O)(=O)c1ccc(OC)c(Nc2ncc(-c3ccc(F)cc3)o2)c1.Cl [GW591947] | 0 | 18 | 11 | 0 | 0 | 0 | 0 | 45 | 0 | 0 | 0 | 16 | 11 | 0 | 9 | 13 | 22 | 0 | 29 | 10
4 | COC(=O)c1c(-c2ccccc2)c2cc(C)ccc2c(=O)n1Cc1ccccc1 | 0 | 0 | 0 | 36 | 0 | 8 | 0 | 0 | 0 | 0 | 0 | 4 | 0 | 0 | 66 | 13 | 3 | 0 | 0 | 0
5 | COc1cc2nccc(Nc3cccc(Oc4ccccc4)c3)c2cc1OC.Cl [GW284543] | 0 | 0 | 18 | 1 | 0 | 0 | 31 | 3 | 0 | 0 | 22 | 19 | 0 | 5 | 5 | 25 | 21 | 0 | 4 | 0
6 | COc1ccc(CNC(=O)NC2CCN(c3ccnc(Nc4ccc(F)cc4)n3)C2)cc1 (stereo not drawn) [GSK1379706] | 27 | 12 | 0 | 15 | 0 | 14 | 15 | 0 | 20 | 15 | 18 | 47 | 1 | 0 | 6 | 21 | 8 | 0 | 0 | 0
7 | CN(C)c1cc(-c2ccc3c(N)n[nH]c3c2)nc(N)n1 [GSK2219329] | 0 | 14 | 17 | 0 | 0 | 0 | 0 | 1 | 1 | 5 | 18 | 6 | 0 | 5 | 0 | 0 | 48 | 0 | 38 | 0
8 | O=C(Nc1n[nH]c2nc(-c3ccccc3)c(Cl)cc12)C1CC1 [SB-734909] | 10 | 0 | 0 | 0 | 0 | 35 | 5 | 6 | 20 | 0 | 0 | 0 | 0 | 38 | 30 | 0 | 7 | 41 | 7 | 55
9 | Nc1nccc2scc(-c3ccc4c(c3)CCN4C(=O)Cc3ccccc3)c12 [GSK2576924] | 0 | 31 | 20 | 0 | 0 | 16 | 11 | 10 | 12 | 8 | 14 | 13 | 0 | 0 | 5 | 11 | 13 | 6 | 11 | 71
10 | O=C(NCCNc1ccnc(Nc2ccc(F)cc2)n1)Nc1ccc2c(c1)OCO2 [GSK1379882] | 13 | 16 | 0 | 3 | 0 | 7 | 0 | 0 | 0 | 9 | 30 | 47 | 9 | 0 | 5 | 0 | 15 | 0 | 15 | 25
11 | Cl.NS(=O)(=O)c1cccc(Nc2cc(-c3ccc(F)cc3)n[nH]2)c1 [GW824645] | 12 | 0 | 0 | 0 | 0 | 5 | 0 | 0 | 0 | 0 | 0 | 0 | 0 | 0 | 10 | 0 | 0 | 0 | 11 | 0
12 | FC(F)(F)c1ccc(-c2ncn(CCCN3CCOCC3)c2-c2ccncc2)cc1 [SB-217780] | 35 | 0 | 19 | 30 | 0 | 0 | 0 | 29 | 25 | 0 | 14 | 0 | 34 | 0 | 0 | 20 | 47 | 5 | 50 | 0
13 | CC(C)(C)c1ccc(C(=O)Nc2cn3cc(-c4ccccc4)ccc3n2)cc1 | 5 | 0 | 10 | 37 | 8 | 19 | 4 | 1 | 0 | 0 | 3 | 19 | 0 | 0 | 0 | 0 | 2 | 14 | 22 | 0
14 | Cc1ccc(Oc2ccc(Nc3ncnc4cc[nH]c34)cc2C)cn1 | 0 | 27 | 7 | 9 | 0 | 2 | 8 | 0 | 23 | 8 | 2 | 46 | 9 | 13 | 5 | 8 | 100 | 0 | 24 | 0
15 | COc1ccc(-c2coc3ccc(-c4nnc(SCc5cccc(C#N)c5)o4)cc23)cc1 | 0 | 0 | 0 | 31 | 0 | 23 | 0 | 0 | 21 | 0 | 0 | 18 | 0 | 0 | 14 | 16 | 0 | 5 | 11 | 0
16 | COc1cc(Nc2ccnc3ccc(C(F)(F)F)cc23)cc(OC)c1OC [GW577382] | 19 | 13 | 48 | 4 | 6 | 6 | 0 | 3 | 6 | 0 | 15 | 27 | 0 | 22 | 20 | 9 | 11 | 15 | 0 | 15
17 | Nc1n[nH]c2ncc(-c3ccccc3)cc12 [SB-517081] | 16 | 72 | 21 | 3 | 4 | 0 | 0 | 0 | 0 | 0 | 0 | 24 | 0 | 1 | 0 | 12 | 6 | 0 | 4 | 0
18 | Cc1nn2c(=O)cc(N3CCOCC3)nc2n1Cc1cccc(Cl)c1Cl [GSK2342769] | 0 | 21 | 5 | 19 | 20 | 0 | 16 | 0 | 0 | 0 | 8 | 15 | 6 | 8 | 15 | 72 | 38 | 36 | 11 | 0
19 | O=C1NC(=O)C(c2ccccc2)=C1Nc1cccc(O)c1 [SB-390534] | 17 | 0 | 9 | 0 | 0 | 3 | 0 | 8 | 2 | 100 | 0 | 0 | 12 | 9 | 13 | 0 | 0 | 0 | 0 | 0
20 | O=c1cc(N2CCOCC2)nc2n(Cc3ccc(F)c(Cl)c3)ccn12 [GSK2297099] | 0 | 12 | 0 | 26 | 0 | 0 | 12 | 0 | 0 | 15 | 20 | 17 | 0 | 2 | 54 | 0 | 5 | 18 | 14 | 1
21 | O=C(Nc1ccc2c(c1)OCO2)NC1CCN(c2ccnc(NCc3ccc(F)cc3)n2)CC1 [GSK1379859] | 0 | 16 | 0 | 18 | 0 | 0 | 34 | 0 | 0 | 0 | 3 | 0 | 0 | 0 | 3 | 21 | 33 | 0 | 30 | 17
